In PMC4336329 (PLoS ONE, 2015):
Among all 310,000 compounds or so, about 14,000 (4.5%) showed an effect of 50% or more. The effect is printed as a negative number. The entries come from a sample that favours strong results as a whole.

molecular target: human ether-à-go-go-related gene (hERG) potassium channel (human, UniProt Q12809); experiment: primary screen, population patch clamp on CHO cells stably expressing hERG; higher = less effect of the substance
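Note: peak tail current of the secondary pulse compared with the same well before compound.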

Sequence of human ether-à-go-go-related gene (hERG) potassium channel (Q12809 whole entry, looked up): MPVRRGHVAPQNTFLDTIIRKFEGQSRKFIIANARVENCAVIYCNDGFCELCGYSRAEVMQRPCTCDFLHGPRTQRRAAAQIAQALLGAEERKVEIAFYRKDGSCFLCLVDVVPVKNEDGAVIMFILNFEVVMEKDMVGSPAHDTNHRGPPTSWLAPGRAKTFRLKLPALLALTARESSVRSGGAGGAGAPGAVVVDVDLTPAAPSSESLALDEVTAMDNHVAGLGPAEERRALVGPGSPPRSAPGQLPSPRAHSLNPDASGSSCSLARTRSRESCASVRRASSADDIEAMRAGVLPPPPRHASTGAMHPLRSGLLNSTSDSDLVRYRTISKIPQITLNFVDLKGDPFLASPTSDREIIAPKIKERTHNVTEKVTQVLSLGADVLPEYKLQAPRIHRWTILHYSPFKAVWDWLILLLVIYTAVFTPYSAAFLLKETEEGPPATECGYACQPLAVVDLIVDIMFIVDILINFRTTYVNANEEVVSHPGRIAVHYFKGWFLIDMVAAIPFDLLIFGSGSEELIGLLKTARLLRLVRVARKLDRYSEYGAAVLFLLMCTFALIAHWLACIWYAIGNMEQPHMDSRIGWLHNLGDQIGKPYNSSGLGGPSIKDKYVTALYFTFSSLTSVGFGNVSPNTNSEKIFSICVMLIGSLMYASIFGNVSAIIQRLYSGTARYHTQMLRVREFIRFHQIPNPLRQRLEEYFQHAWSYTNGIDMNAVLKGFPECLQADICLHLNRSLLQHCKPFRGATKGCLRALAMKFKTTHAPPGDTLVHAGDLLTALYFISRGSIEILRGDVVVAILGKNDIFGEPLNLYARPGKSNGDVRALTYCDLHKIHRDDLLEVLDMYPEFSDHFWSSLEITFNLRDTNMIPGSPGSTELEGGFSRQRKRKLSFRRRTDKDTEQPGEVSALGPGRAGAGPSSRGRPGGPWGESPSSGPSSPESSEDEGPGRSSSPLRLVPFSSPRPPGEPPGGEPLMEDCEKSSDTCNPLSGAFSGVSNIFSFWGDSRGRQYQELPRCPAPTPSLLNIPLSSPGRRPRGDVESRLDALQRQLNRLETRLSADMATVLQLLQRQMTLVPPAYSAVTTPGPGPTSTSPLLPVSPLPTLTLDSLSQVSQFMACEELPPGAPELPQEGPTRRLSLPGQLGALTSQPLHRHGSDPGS

SMILES | hERG current change (%, negative = inhibition) at 10uM [%]
COc1cccc(NC(=O)CN(C)CC(=O)Nc2ccc(C)c([N+](=O)[O-])c2)c1 | -15.8
CN(C)CCOCCOc1ccc(Cl)cc1C(C)(C)C.O=C(O)C(=O)O | -37.3
CCOC(=O)C1(CCc2ccccc2)CCN(Cc2cc(OC)c(OC)cc2OC)CC1 | -77.4
O=C(c1cc(COc2ccc(F)cc2Cl)on1)N1CCCCC1c1cccnc1 (centres unmarked) | -41.8
Cc1cc(C)c2cc(CN(CCN(C)C)C(=O)Nc3ccccc3Cl)c(=O)[nH]c2c1 | -55.3
O=C(NCc1ccccc1Cl)c1ccc2c(c1)SC1=NS(=O)(=O)CCN12 | -7.44
O=[N+]([O-])c1cccn2cc(-c3ccc(Br)cc3)nc12 | -2.94
CC(C)[C@H](NC(=O)c1ccccc1)C(=O)OCC(=O)c1ccc2c(c1)NC(=O)CO2 | -26.3
CCCCC(c1nnnn1C1CCCC1)N1CCN(C(=O)c2ccco2)CC1.Cl (centres unmarked) | -47
CCCc1nnc(SCC(=O)N2CCCC2)n1Cc1ccco1 | 1.2
Cn1c(=O)c2c(nc(SCCN3CCOCC3)n2Cc2ccc(F)cc2)n(C)c1=O | -56
O=C1N/C(=N/S(=O)(=O)c2ccccc2)S/C1=C/c1cccnc1 | 1.74
O=C(N/N=C1/SCC(=O)N1Cc1ccco1)c1ccccc1F | 20.1
COc1cc2c(cc1OC)C(CC(=O)O)N(C(=O)CC1CCCC1)CC2 (centres unmarked) | 20.6
CCOc1cc(/C=N/Nc2nc(N3CCCC3)nc(N3CCCC3)n2)ccc1O | -61.4
O=[N+]([O-])c1cc(/C=N/O)ccc1Oc1cccc(Cl)c1 | -53.7
Cl.c1cncc(CNCCc2c[nH]c3ccccc23)c1 | 4.01
CCOCCCNC(=S)N1C2CCC1CC(NC(=O)NC1CCCCC1)C2 (centres unmarked) | 1.88
CC(C)CC(COCc1ccc(Cl)cc1)N1CCN(C(=O)c2ccc(C(F)(F)F)cc2)CCC1=O (centres unmarked) | -44.5
Cc1ccc(C(=O)O)cc1S(=O)(=O)N1CCC(C(=O)O)CC1 | -4.77
CCCCn1c(O)c(C(CC)=NCCCn2ccnc2)c(=O)[nH]c1=O | -43.3
O=C(Cc1ccsc1)NNC(=O)c1ccccc1O | 7.87

SMILES | hERG current change (%, negative = inhibition) at 10uM [%]
Cc1onc(-c2ccccc2)c1CNS(=O)(=O)c1cccc(Cl)c1 | -7.19
O=C(c1ccc(NS(=O)(=O)c2ccccc2)cc1)N1CCCC1 | -8.95
CCOC(=O)c1n[nH]n(-c2cc(Cl)cc(Cl)c2)c1=O | 25.7
O=C(CCCC(=O)N(CC(=O)NC1CCCCC1)c1cccc(F)c1)Nc1ccccn1 | -55.3
COc1cccc(CNc2ncc(-c3ccccc3)n2C)c1 | -35.6
Cc1cc(C)nc(NNS(=O)(=O)c2ccc(F)c(Cl)c2)n1 | 0.38
Cc1ccccc1C(=O)NC1CCN(Cc2nnnn2CCc2ccccc2)CC1 | -8.14
O=C(NCc1ccccn1)[C@H]1C[C@@H]1[C@H](NP(=O)(c1ccccc1)c1ccccc1)c1ccccc1 | -9
Cc1cc(O)c(CN2CC=C(c3ccccc3)CC2)cc1C(C)C | -14.1
O=C(Nc1cc(Cl)ccc1Cl)c1noc2c1CCCC2 | 12.4
COc1ccccc1-c1coc2c(CN3CCOCC3)c(O)ccc2c1=O | 8.17
CC(=O)c1cccc(N(CC(=O)Nc2ccc(S(=O)(=O)N3CCOCC3)cc2)S(C)(=O)=O)c1 | 8.48
COc1c(O)ccc(/C=N/NC(=O)c2ccc3c(c2)OCCO3)c1[N+](=O)[O-] | 7.36
COc1cccc(OCc2nnc(SCC(=O)NCc3ccco3)n2C)c1 | -0.586
O=S(N1CCc2ccccc21)C12CC3CC(CC(C3)C1)C2 (centres unmarked) | -6.09
O=C(NCCSCc1ccc(Cl)cc1Cl)c1ccc(CN2CCOCC2)cc1 | -54.6
Cl.OC(CCCCN1CCCCC1)c1ccccc1 (centres unmarked) | -18.1
CCC(CC)C(=O)Nc1ccc(-c2cn3cccnc3n2)cc1 | 4.74
CO/N=C/c1cccn1-c1nccc(OC)c1C#N | 19.1
OC(COc1ccc(OCc2ccccc2)cc1)CN1CCOCC1 (centres unmarked) | -17
O=C(CCc1nc2ccccc2[nH]1)N1CCN(C(=O)c2ccco2)CC1 | 6.93
O=C(C1CCN(c2ncnc3c2nc2n3CCCCC2)CC1)N1CCN(c2ccc(F)cc2)CC1 | -51.5
